# Laboratory results published in PubChem BioAssay (NCI).
# The panel holds about 83,000 compounds, 20% with a hit somewhere; the sample as a whole holds those more often.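 In brief: 96-well plates, 48 h treatment, single concentration, percent growth endpoint.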 Values without a mark were called inactive. The source made the active and inactive calls. How the source made its calls: active means growth percent below 10; inactive means the rest.
# Assays:
# Experiment in all cases: NCI-60 one-dose screen, 48 h (100 = growth as untreated, 0 = no growth, -100 = all killed)
# Conditions in all cases: 10 µM
# DU-145 prostate = test system: DU-145 prostate
# K-562 leukemia = test system: K-562 leukemia
# MALME-3M melanoma = test system: MALME-3M melanoma
# MDA-MB-231 breast = test system: MDA-MB-231 breast
# RXF 393 renal = test system: RXF 393 renal
# SF-268 CNS = test system: SF-268 CNS
# SF-295 CNS = test system: SF-295 CNS
# SF-539 CNS = test system: SF-539 CNS
# UACC-257 melanoma = test system: UACC-257 melanoma
# M14 melanoma = test system: M14 melanoma
# HT29 colon = test system: HT29 colon
# SNB-75 CNS = test system: SNB-75 CNS
# SNB-19 CNS = test system: SNB-19 CNS
# U251 CNS = test system: U251 CNS
# PC-3 prostate = test system: PC-3 prostate
# SK-MEL-5 melanoma = test system: SK-MEL-5 melanoma
# LOX IMVI melanoma = test system: LOX IMVI melanoma
# SK-MEL-28 melanoma = test system: SK-MEL-28 melanoma
# HCT-15 colon = test system: HCT-15 colon
# UACC-62 melanoma = test system: UACC-62 melanoma
SMILES,growth (DU-145 prostate),growth (K-562 leukemia),growth (MALME-3M melanoma) [%],growth (MDA-MB-231 breast),growth (RXF 393 renal) [%],growth (SF-268 CNS) [%],growth (SF-295 CNS),growth (SF-539 CNS),growth (UACC-257 melanoma) [%],growth (M14 melanoma) [%],growth (HT29 colon),growth (SNB-75 CNS) [%],growth (SNB-19 CNS) [%],growth (U251 CNS),growth (PC-3 prostate) [%],growth (SK-MEL-5 melanoma),growth (LOX IMVI melanoma),growth (SK-MEL-28 melanoma) [%],growth (HCT-15 colon) [%],growth (UACC-62 melanoma) [%]
Cc1ccc(N=Nc2ccccc2)cc1,111%,112%,98.4,109%,106,99.8,90.3%,100%,88,90.9,92.3%,105,102,101%,78.1,102%,103%,102,,
O=C(Nc1ccc(NS(=O)(=O)c2ccc(F)cc2)cc1)C12CC3CC(CC(C3)C1)C2,103%,74.7%,87.1,96.2%,105,97.4,91.2%,106%,91.6,,89.6%,90,93.7,91.3%,78.8,93.9%,92.2%,99.9,86.8,92.4
NS(=O)(=O)Oc1ccc2c(ccn2C(=O)C23CC4CC(CC(C4)C2)C3)c1,116%,101%,115,102%,115,111,97.8%,103%,102,,102%,117,98.5,99.2%,103,95%,98.8%,,110,98.8
O=c1oc2c(cc1-c1ccc(F)cc1)C(O)Oc1ccccc1-2 (stereo unspecified),98.1%,66.7%,58.4,77.8%,93.9,81.4,84.2%,74.4%,84.1,,66.8%,63.4,95.9,67.4%,92.9,34.8%,77.8%,88.6,,44.5
COc1ccc2c(c1)OC(N)=C(C#N)C2c1cc(OC)c(OC)c(OC)c1 (stereo unspecified),-19.5% (active),7.08% (active),26.9,4.49% (active),38.7,22.8,4.98% (active),4.42% (active),68.2,,0.78% (active),44.7,44.7,6.72% (active),,-46.2% (active),12.7%,62.7,14.2,39
CC(C)N(CCOc1cccc(-c2nc3sccn3c2-c2ccnc(S(C)(=O)=O)n2)c1)C(C)C,89.8%,69.1%,91.3,57.8%,65.3,92.5,103%,91.9%,104,,54.5%,78,101,83.8%,72.7,3.97% (active),84.3%,99.3,81.8,84.1
O=[N+]([O-])c1ccc2ncccc2c1Cl,-26% (active),12.1%,69,21.2%,91.2,38.9,-0.464% (active),12.9%,62.2,,9.81% (active),73.9,62.7,35.9%,38.5,89.3%,20.9%,76.2,13.2,54.7
Cc1cc(SC#N)cc(C(C)(C)C)c1O,110%,91.3%,85.8,113%,118,103,102%,95.6%,94.1,,91.4%,92.4,113,91.4%,66.8,101%,100%,105,103,
C=CCn1c(SCC(=O)Nc2ccc(C(=O)/C=C/c3cc(OC)c(OC)c(OC)c3)cc2)nnc1-c1cc(-c2ccc(Cl)cc2)nc2ccccc12,95.3%,75.9%,97.8,75%,59.4,90.9,98%,84.3%,102,,74.7%,68.8,84.1,86.3%,71.7,91%,75.5%,100,59.5,84.2
CCOS(=O)(=O)c1c(C(C)C)cc(C(C)C)cc1C(C)C,103%,92.8%,89.6,99.5%,108,100,98.9%,99.4%,105,,112%,96.8,103,98.6%,96,100%,101%,96.5,97.2,98.4
COc1ccc(-c2nn(-c3cccc(Cl)c3)cc2-c2nc(N)[nH]c(=O)c2C#N)cc1,102%,28.3%,37.4,62.9%,63.4,68.8,38.6%,75.6%,94,55.8,86.5%,68.9,60.3,,75.5,67.6%,63%,,,58.8
CCOC(=O)c1cc(C(=O)c2cc(OC)cc(OC)c2)n2nc(C)ccc12,21.9%,10.3%,74.3,52.6%,13.6,62.4,23.9%,3.84% (active),59.5,,3.72% (active),18,39.4,23.1%,25,30.6%,48.7%,78.7,32.2,46.7
CC(C)(O)CCl,109%,106%,116,99.8%,117,111,97.9%,99.8%,91.9,108,,110,102,103%,102,104%,104%,110,,102
Cc1ccc(S(=O)(=O)N/N=C2\CCCc3ccccc32)cc1,114%,97.2%,105,108%,103,102,104%,108%,93.8,118,115%,92.4,94.6,,90.3,103%,94.8%,105,,92.9
c1ccc2c(c1)Cc1ccccc1N2CCN1CCCCC1,104%,91.5%,111,81.5%,110,99,92.5%,94.9%,102,86.1,74.4%,94.7,90.6,90.1%,82.7,95.5%,87.8%,,,
COc1ccc(NC(=O)C2CC3C=CC2C3)c([N+](=O)[O-])c1 (stereo unspecified),110%,88.9%,116,93.3%,99.8,102,95.5%,98.6%,98.1,,101%,91.2,91.9,98.4%,94.9,96%,95.3%,98.1,97.1,96.5
CC[C@@H]1NC(=O)[C@H]([C@H](O)[C@H](C)C/C=C/c2ccc(CN3C(=O)CCCC3=O)cc2)N(C)C(=O)[C@H](C(C)C)N(C)C(=O)[C@H](CC(C)C)N(C)C(=O)[C@H](CC(C)C)N(C)C(=O)[C@@H](C)NC(=O)[C@H](C)NC(=O)[C@H](CC(C)C)N(C)C(=O)[C@H](C(C)C)NC(=O)[C@H](CC(C)C)N(C)C(=O)CN(C)C1=O,64.1%,39.6%,83,51.4%,17.3,63.1,39%,23.7%,20.8,,-24.8% (active),56.7,60.7,60.2%,37.3,23.2%,1.01% (active),46.3,19.5,
